Structures are written as SMILES. The whole screen tested about 350,000 compounds, of which about 5,500 (1.6%) were called active.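 The calls were made as follows: active = significant combined selectivity score with lowered wild-type GFP, culture density cut under 30%, mutant RFP and density less affected; inactive = any of these conditions unmet.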 The full list was thinned out, with actives kept by preference.

The test in a line: reduced GFP signal of wild-type E. coli, primary screen, bacterial rRNA inhibitor project, GFP/RFP fluorescence, OD600, single point (AID 720706). The following applies: E. coli WT GFP vs humanized-ribosome RFP mutants, 24 h; GFP signal change (wild-type ribosome): stronger effect = lower value, DMSO median 0, no signal -100; OD600 change: measured here: OD600 growth, DMSO median 0, no signal -100; RFP signal change: measured here: RFP humanized mutant strains, DMSO median 0, no signal -100, concentration not given here.
For `COc1ccc2c3c(n(C)c2c1)[C@@H](CO)NCC31CN(S(=O)(=O)c2cccc(C)c2)C1`, the GFP signal change (wild-type ribosome) was -1.82% (inactive), the OD600 change was determined as -19.1% and the RFP signal change is 1.9%.

Turning to `CN(c1ccc(O)cc1)c1nc(-c2cccnc2)cs1`, the GFP signal change (wild-type ribosome) is -12.4% (inactive), the OD600 change is -11.5% and the RFP signal change was -4.17%.

For the compound `CCN(CC)CCOCCOc1ccc(Cl)c2ccccc12`, the GFP signal change (wild-type ribosome) is -15.6% (inactive), the OD600 change was -34.8% and the RFP signal change is 10.8%.

As to `Cc1cc(-c2ccc(C)c(S(=O)(=O)NC(C)Cc3ccco3)c2)on1` (stereo unspecified), the GFP signal change (wild-type ribosome) is -34.9% (active), the OD600 change was -21.1% and the RFP signal change came out at 0.997%.

Regarding `c1ccc(C(=NNc2nc3ccccc3s2)c2ccccn2)cc1`, the GFP signal change (wild-type ribosome) was -3.87% (inactive), the OD600 change is -7.96% and the RFP signal change was 1.5%.

As to `O=C(c1ccncc1)N1CC(=O)N2[C@H](C1)[C@@H](c1ccc(C#CCC3CCCC3)cc1)[C@@H]2CO`, the GFP signal change (wild-type ribosome) was -32.1% (inactive), the OD600 change was -56.8% and the RFP signal change amounted to 7.12%.

With `CCN(CC)CCNC(=O)c1ccc(NC(=O)c2c(F)cccc2Cl)cc1`, the GFP signal change (wild-type ribosome) is 7.17% (inactive), the OD600 change is -3.78% and the RFP signal change is -0.531%.

With `COc1ccccc1CCNC(=O)CSc1nnc2ccc(-c3cccnc3)nn12`, the GFP signal change (wild-type ribosome) is -2.66% (inactive), the OD600 change was determined as 7.92% and the RFP signal change turned out to be 10.5%.

Consider `C[C@H]1CN([C@@H](C)CO)C(=O)c2cccc(NC(=O)c3ccncc3)c2O[C@@H]1CN(C)C`, for which the GFP signal change (wild-type ribosome) was 2.69% (inactive), the OD600 change is 14.6% and the RFP signal change is -0.879%.

`S=C(Nc1ccc(Cl)cc1Cl)N1CCCC1`: the GFP signal change (wild-type ribosome) is -29.6% (active), the OD600 change was 3.51% and the RFP signal change came to -5.19%.

In the case of `COc1ccc2c3c(n(C)c2c1)[C@@H](CO)N(C)CC31CN(S(=O)(=O)c2cccs2)C1`, the GFP signal change (wild-type ribosome) is 0.733% (inactive), the OD600 change stood at -9.82% and the RFP signal change stood at -0.435%.

On to `CCCSC1=C(C#N)C(c2ccccc2C)C(C(=O)OC)C(=O)N1` (stereo unspecified), for which the GFP signal change (wild-type ribosome) was -10.9% (inactive), the OD600 change is -3.33% and the RFP signal change worked out at -1.26%.

Regarding `Cn1c(SCC(=O)N2CCCCC2)nc2c(c1=O)SCC2`, the GFP signal change (wild-type ribosome) was 5.14% (inactive), the OD600 change is -0.579% and the RFP signal change was -0.99%.

With `CC(C)=C1SC(N2CCN(c3ccc(C)c(Cl)c3)CC2)=NC1=O`, the GFP signal change (wild-type ribosome) was -1.49% (inactive), the OD600 change was -2.03% and the RFP signal change stood at -2.71%.

Consider `CC(=O)Nc1ccc(NC(=O)C2CCCN(S(=O)(=O)c3ccc(Cl)cc3)C2)cc1` (stereo unspecified), for which the GFP signal change (wild-type ribosome) was 6.79% (inactive), the OD600 change is 9.12% and the RFP signal change was -1.21%.

For `COc1ccc(CNC(=O)/C(C#N)=C/c2cccc(OC)c2OC)cc1`, the GFP signal change (wild-type ribosome) is -12.3% (inactive), the OD600 change was found to be -6.5% and the RFP signal change was 1.12%.

Take `O=C1Oc2ccccc2C(=O)/C1=C/c1ccccc1O`: the GFP signal change (wild-type ribosome) is -24% (active), the OD600 change is -16.1% and the RFP signal change worked out at -3.67%.

For the compound `COc1ccccc1C#Cc1ccc2c(c1)O[C@H](CN(C)Cc1cccnc1)[C@@H](C)CN([C@H](C)CO)S2(=O)=O`, the GFP signal change (wild-type ribosome) is -5.86% (inactive), the OD600 change came to -7.99% and the RFP signal change is 4.04%.

As for `COc1ccc(NC(=O)N(C)C[C@@H]2Oc3ccc(NS(=O)(=O)c4ccc(C)cc4)cc3CC(=O)N([C@@H](C)CO)C[C@H]2C)cc1`, the GFP signal change (wild-type ribosome) was 0.124% (inactive), the OD600 change is -3.65% and the RFP signal change turned out to be 1.41%.

For `COc1ccc(Cn2c(-c3ccc(Cl)cc3)c[n+]3ccccc23)cc1`, the GFP signal change (wild-type ribosome) was -31.8% (active), the OD600 change is -12.7% and the RFP signal change is 10%.

As for `O=C(c1ccccn1)N1CC(=O)N2[C@H](CO)[C@H](c3ccc(C#CCc4ccccc4)cc3)[C@H]2C1`, the GFP signal change (wild-type ribosome) is 1.93% (inactive), the OD600 change was -4.41% and the RFP signal change worked out at -3.49%.

As for `O=[N+]([O-])c1cc([N+](=O)[O-])c2cccnc2c1O`, the GFP signal change (wild-type ribosome) is -15.7% (inactive), the OD600 change was 19.1% and the RFP signal change turned out to be 3.26%.

Take `Cc1cccc(NC(=O)CCn2c(=O)oc3ccccc32)c1`: the GFP signal change (wild-type ribosome) is 3.5% (inactive), the OD600 change is 2.74% and the RFP signal change amounted to -1.45%.

Take `Cc1c(C(=O)NCC2CCCO2)sc2nc(-c3ccccc3)cn12` (stereo unspecified): the GFP signal change (wild-type ribosome) is -4.79% (inactive), the OD600 change was -21.2% and the RFP signal change was -7.98%.

For the compound `O=C(C[C@H]1CC[C@H]2[C@@H](COC[C@@H](O)CN2S(=O)(=O)c2ccc(Cl)cc2)O1)NCCN1CCCCC1`, the GFP signal change (wild-type ribosome) is 0.039% (inactive), the OD600 change was determined as 1.47% and the RFP signal change was -0.478%.

Consider `Nc1ccc(N=Nc2ccccc2Cl)c(N)n1`, for which the GFP signal change (wild-type ribosome) is -31.4% (active), the OD600 change was -18.6% and the RFP signal change turned out to be -5.26%.

With `Cc1nn(C)cc1C(=O)Nc1ccccc1Br`, the GFP signal change (wild-type ribosome) is 1.8% (inactive), the OD600 change worked out at 6.79% and the RFP signal change worked out at -7.21%.

As to `O=C(COC(=O)CCCSc1nc2ccccc2[nH]1)Nc1ccc(Oc2ccccc2)cc1`, the GFP signal change (wild-type ribosome) is -34.8% (inactive), the OD600 change is -55% and the RFP signal change turned out to be 0.945%.

On to `Cc1noc(C)c1NC(=O)Nc1ccc2c(c1)C(=O)N([C@H](C)CO)C[C@@H](C)[C@@H](CN(C)Cc1ccncc1)OCCCC[C@H](C)O2`, for which the GFP signal change (wild-type ribosome) was 0.824% (inactive), the OD600 change is 10.7% and the RFP signal change turned out to be -1.14%.

As for `CCN(CC)C(=O)C(=O)c1cn(CC(=O)NCc2ccc3c(c2)OCO3)c2ccccc12`, the GFP signal change (wild-type ribosome) was 10.3% (inactive), the OD600 change was -1.1% and the RFP signal change is 3.71%.

With `COc1ccc(CNC(=O)CN(Cc2ccccc2Cl)C(=O)c2csnn2)cc1`, the GFP signal change (wild-type ribosome) is 6.12% (inactive), the OD600 change was 13.2% and the RFP signal change was 1.92%.

As to `CCOc1ccccc1NC(=S)C(=C([O-])c1ccc2c(c1)OCCO2)[n+]1ccc(CC)cc1`, the GFP signal change (wild-type ribosome) is -17.2% (active), the OD600 change is -16.2% and the RFP signal change was determined as 11.5%.

For the origin of these results see PubChem BioAssay AID720706 (Broad Institute, 2013).
